Experimental data as given in the supplement of paper PMC10849652.
The full data set covers some 7,900 targets. This sample favours those with a hit. About 0.6% of all pairs of compound and target were hits. A number with no mark means an inactive call.

Experiments:
Test in all cases: log2 fold change, soluble protein after heating vs DMSO (PISA); higher = thermal stabilisation; K562 cells, 10 uM, 30 min; active = over 0.2 and 3.5 SD of the protein, either way, in both replicates (recomputed)
[1] = compound: CC[C@@H]1C(=O)N(C)c2cnc(Nc3ccc(C(=O)NC4CCN(C)CC4)cc3OC)nc2N1C1CCCC1
Method in brief: (§1)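 Quantification of soluble protein used TMTpro 16plex LC-MS/MS, with channel sums equalised. Samples were the supernatant after 21,000xg for 90 min of pooled aliquots from K562 cells (2×10^6 cells/mL) treated with 10 μM compound for 30 min, heated for 3 min over 48°C-58°C, and extracted in PBS with 0.5% NP-40 at 4°C. Values, from duplicates, describe thermal stability against control samples on a log2 fold-change scale.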

volasertib = compound: CC[C@@H]1C(=O)N(C)c2cnc(Nc3ccc(C(=O)N[C@H]4CC[C@H](N5CCN(CC6CC6)CC5)CC4)cc3OC)nc2N1C(C)C [volasertib]
Method in brief: as §1

[2] = compound: CC[C@H](C)N1C=C(C2=C(C=C(C=C21)C3=CN=C(C=C3)N4CCNCC4)C(=O)NCC5=C(C=C(NC5=O)C)C)C
Method in brief: as §1

epoxomicin = compound: CC[C@H](C)[C@@H](C(=O)N[C@@H]([C@@H](C)O)C(=O)N[C@@H](CC(C)C)C(=O)[C@]1(CO1)C)NC(=O)[C@H]([C@@H](C)CC)N(C)C(=O)C [epoxomicin]
Method in brief: as §1

[3] = compound: CCn1c(C(=O)N(C2CC2)C2CC2)cc2c3c(ncn3C)c(Nc3cc(C)n(C)n3)nc21
Method in brief: as §1

[4] = compound: CCn1cc(-c2ccnc3[nH]c(-c4cccc(CN(C)C)c4)cc23)c(-c2ccc(NC(=O)N(C)C)cc2)n1
Method in brief: as §1

[5] = compound: CN(C)CC(=O)Nc1ccc2[nH]c(=O)c3ccccc3c2c1
Method in brief: as §1

rosiglitazone = compound: CN(CCOC1=CC=C(C=C1)C[C@H]2C(=O)NC(=O)S2)C3=CC=CC=N3 (racemic) [rosiglitazone]
Method in brief: as §1

[6] = compound: CN1C2=C(C3=C1C(=O)N(N=C3)CC4=CC(=CC=C4)N)SC(=C2)S(=O)C
Method in brief: as §1

[7] = compound: CN1CCC(CNc2ccc3ncc(-c4cccc(OC(F)(F)F)c4)n3n2)CC1
Method in brief: as §1

Sequence of UniProt P55263 (P55263 whole entry, looked up): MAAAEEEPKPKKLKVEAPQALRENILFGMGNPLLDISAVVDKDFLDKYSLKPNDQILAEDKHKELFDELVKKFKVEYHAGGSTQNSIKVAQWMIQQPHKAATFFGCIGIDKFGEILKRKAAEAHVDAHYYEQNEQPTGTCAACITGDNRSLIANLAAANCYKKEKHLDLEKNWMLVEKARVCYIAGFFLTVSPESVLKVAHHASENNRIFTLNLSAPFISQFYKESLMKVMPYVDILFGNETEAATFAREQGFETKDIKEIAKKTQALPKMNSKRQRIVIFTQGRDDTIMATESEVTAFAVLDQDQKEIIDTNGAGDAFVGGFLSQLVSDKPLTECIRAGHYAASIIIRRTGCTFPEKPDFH
Sequence of UniProt Q96GS6 (Q96GS6 whole entry, looked up): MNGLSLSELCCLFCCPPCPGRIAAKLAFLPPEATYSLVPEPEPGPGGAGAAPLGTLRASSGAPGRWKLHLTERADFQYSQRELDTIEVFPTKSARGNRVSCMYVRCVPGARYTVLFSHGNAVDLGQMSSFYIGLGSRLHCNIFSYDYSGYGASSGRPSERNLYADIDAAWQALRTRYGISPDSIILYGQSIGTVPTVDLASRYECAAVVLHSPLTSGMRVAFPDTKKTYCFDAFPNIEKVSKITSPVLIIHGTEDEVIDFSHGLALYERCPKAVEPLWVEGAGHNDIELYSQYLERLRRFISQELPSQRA
Sequence of UniProt Q9H845 (Q9H845 whole entry, looked up): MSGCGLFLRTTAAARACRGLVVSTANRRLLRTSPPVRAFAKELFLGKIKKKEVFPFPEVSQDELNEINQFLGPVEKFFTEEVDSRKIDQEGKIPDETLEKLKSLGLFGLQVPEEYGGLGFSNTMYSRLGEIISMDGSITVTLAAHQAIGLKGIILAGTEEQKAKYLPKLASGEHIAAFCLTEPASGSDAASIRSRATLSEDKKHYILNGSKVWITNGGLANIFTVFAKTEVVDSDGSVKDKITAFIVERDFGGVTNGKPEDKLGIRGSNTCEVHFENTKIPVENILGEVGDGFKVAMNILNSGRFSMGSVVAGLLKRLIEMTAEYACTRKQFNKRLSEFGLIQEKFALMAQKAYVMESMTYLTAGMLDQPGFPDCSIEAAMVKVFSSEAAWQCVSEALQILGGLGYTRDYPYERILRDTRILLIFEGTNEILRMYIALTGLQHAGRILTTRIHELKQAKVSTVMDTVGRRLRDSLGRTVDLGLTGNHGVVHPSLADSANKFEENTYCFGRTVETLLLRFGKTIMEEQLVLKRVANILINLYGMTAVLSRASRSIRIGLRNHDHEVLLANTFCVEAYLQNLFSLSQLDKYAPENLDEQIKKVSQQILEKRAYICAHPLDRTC
Sequence of UniProt Q53FZ2 (Q53FZ2 whole entry, looked up): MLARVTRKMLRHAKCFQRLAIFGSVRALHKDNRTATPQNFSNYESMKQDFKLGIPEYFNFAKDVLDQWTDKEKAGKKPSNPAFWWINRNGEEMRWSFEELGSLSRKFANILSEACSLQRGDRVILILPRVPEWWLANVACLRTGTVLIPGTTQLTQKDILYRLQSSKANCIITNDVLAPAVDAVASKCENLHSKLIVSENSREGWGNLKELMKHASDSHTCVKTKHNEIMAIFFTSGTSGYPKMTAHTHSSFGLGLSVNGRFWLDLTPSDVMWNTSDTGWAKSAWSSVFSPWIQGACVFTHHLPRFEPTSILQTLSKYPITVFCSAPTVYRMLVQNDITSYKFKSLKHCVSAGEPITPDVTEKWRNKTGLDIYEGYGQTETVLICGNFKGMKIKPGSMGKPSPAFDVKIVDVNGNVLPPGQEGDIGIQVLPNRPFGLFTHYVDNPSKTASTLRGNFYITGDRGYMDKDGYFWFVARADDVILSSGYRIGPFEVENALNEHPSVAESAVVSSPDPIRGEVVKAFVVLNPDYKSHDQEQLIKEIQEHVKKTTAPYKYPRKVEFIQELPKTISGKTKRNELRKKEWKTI
Sequence of UniProt Q6P6C2 (Q6P6C2 whole entry, looked up): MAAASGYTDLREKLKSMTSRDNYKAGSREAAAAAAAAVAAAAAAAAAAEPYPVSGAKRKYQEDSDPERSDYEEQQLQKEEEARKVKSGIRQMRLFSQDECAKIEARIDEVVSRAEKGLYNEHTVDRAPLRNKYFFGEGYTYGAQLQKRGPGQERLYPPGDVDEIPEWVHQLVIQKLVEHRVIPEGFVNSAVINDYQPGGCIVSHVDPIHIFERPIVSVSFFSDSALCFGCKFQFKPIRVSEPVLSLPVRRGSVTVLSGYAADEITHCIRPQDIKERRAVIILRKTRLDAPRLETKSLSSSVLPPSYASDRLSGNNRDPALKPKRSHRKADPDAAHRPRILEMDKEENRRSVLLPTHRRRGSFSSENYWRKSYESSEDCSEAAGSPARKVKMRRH
Sequence of UniProt P55957 (P55957 whole entry, looked up): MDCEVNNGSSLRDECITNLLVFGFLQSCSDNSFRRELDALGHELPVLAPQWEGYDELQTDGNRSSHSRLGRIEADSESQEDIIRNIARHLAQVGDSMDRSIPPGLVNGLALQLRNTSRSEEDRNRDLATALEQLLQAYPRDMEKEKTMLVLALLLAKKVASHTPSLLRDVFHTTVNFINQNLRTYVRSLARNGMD
Sequence of UniProt O95573 (O95573 whole entry, looked up): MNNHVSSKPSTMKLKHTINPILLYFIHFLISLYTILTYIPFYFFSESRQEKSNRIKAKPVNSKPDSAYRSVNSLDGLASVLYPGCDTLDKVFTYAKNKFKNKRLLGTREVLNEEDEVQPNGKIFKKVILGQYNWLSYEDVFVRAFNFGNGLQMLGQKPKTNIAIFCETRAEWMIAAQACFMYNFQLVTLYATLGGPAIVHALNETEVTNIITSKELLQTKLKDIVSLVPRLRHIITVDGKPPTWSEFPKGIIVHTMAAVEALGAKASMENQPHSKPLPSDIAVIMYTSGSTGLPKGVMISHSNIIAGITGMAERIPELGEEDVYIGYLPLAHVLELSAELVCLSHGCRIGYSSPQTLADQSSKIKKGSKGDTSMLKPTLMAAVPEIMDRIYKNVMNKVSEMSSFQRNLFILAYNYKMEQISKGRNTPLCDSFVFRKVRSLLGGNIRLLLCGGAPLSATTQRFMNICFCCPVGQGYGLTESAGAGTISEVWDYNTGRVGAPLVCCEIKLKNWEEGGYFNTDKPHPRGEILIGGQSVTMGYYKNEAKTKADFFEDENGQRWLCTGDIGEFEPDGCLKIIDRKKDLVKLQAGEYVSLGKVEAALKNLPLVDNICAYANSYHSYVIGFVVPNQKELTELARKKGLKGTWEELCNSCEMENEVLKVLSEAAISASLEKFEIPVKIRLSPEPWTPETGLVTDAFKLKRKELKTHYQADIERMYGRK
Sequence of UniProt Q9BRQ8 (Q9BRQ8 whole entry, looked up): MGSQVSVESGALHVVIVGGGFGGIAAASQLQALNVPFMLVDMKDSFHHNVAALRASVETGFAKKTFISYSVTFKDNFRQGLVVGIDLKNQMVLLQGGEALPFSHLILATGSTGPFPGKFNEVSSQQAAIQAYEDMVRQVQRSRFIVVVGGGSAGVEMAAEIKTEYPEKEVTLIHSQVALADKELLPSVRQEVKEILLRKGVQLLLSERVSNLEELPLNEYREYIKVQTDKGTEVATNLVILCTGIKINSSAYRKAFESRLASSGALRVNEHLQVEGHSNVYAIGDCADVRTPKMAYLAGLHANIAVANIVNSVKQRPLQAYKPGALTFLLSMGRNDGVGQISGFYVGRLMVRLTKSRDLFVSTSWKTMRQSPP
Sequence of UniProt Q9NX46 (Q9NX46 whole entry, looked up): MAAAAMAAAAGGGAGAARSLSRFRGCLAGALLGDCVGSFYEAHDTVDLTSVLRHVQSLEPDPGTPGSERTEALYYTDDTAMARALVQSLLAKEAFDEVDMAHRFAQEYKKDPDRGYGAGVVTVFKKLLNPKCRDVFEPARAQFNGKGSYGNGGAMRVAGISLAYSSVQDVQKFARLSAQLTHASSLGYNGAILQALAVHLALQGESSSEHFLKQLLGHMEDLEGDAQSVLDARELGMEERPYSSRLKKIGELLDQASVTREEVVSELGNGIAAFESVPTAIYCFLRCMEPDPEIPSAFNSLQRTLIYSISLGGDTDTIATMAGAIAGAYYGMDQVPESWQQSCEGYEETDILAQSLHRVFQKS
Sequence of UniProt O60566 (O60566 whole entry, looked up): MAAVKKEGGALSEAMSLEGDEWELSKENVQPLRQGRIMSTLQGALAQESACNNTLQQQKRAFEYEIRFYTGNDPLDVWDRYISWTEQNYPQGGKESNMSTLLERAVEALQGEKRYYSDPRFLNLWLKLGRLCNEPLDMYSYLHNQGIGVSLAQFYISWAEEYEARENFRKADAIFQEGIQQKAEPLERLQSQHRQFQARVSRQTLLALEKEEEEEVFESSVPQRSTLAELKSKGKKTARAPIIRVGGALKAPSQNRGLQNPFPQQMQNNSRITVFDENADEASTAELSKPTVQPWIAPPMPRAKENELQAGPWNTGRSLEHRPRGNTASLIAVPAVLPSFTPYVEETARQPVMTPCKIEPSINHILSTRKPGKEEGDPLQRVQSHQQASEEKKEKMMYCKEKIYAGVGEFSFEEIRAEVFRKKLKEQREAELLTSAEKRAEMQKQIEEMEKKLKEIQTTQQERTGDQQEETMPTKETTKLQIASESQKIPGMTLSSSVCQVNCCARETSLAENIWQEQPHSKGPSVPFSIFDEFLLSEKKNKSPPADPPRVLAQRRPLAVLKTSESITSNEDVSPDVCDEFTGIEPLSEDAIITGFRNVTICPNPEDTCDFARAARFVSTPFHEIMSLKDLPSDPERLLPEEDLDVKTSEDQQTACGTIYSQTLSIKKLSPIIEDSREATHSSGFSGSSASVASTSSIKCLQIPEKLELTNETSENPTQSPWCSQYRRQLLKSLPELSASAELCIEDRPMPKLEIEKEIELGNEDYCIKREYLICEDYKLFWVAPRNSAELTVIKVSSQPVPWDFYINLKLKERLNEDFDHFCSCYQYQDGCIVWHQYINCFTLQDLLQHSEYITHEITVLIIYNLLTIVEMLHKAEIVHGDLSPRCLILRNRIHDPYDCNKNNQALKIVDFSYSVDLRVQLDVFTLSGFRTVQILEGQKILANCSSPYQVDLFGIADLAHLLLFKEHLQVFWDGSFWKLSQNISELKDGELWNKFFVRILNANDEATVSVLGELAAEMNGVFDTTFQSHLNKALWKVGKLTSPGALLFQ

Target | log2 fold change [1] | log2 fold change (volasertib) | log2 fold change [2] | log2 fold change (epoxomicin) | log2 fold change [3] | log2 fold change [4] | log2 fold change [5] | log2 fold change (rosiglitazone) | log2 fold change [6] | log2 fold change [7]
ABCC5 (UniProt O15440) | -0.075 | 0.027 | 0.023 | -0.028 | 0.024 | -0.031 | -0.069 | -0.003 | 0.028 | 0.075
ACSF3 (UniProt Q4G176) | -0.014 | -0.093 | 0.039 | 0.152 | 0.034 | -0.17 | 0.008 | 0.125 | 0.016 | -0.116
BCLAF1 (UniProt Q9NYF8) | -0.089 | -0.08 | 0.024 | -0.027 | -0.016 | -0.002 | 0.099 | 0.018 | -0.015 | 0.024
ATP5IF1 (UniProt Q9UII2) | -0.149 | 0.141 | -0.078 | -0.041 | 0.021 | 0.013 | -0.13 | -0.02 | -0.04 | 0.037
ACACB (UniProt O00763) | -0.006 | -0.468 | 0.083 | -0.1 | -0.194 | 0.086 | 0.061 | 0.167 | 0.308 | 0.104
ADH5 (UniProt P11766) | 0.01 | 0.02 | -0.024 | -0.016 | 0.043 | -0.001 | -0.01 | 0.026 | -0.052 | -0.02
ACSM3 (UniProt Q53FZ2) | 0.021 | -0.092 | 0.062 | 0.146 | -0.03 | -0.02 | 0.154 | 0.046 | -0.099 | -0.145
ATG4B isoform 2 (UniProt Q9Y4P1) | -0.007 | -0.441 | 0.16 | -0.013 | 0.011 | 0.039 | 0.08 | 0.136 | 0.1 | -0.302
ATOX1 (UniProt O00244) | 0.009 | 0 | -0.015 | 0.107 | 0.016 | -0.079 | 0.056 | 0.012 | -0.023 | 0.094
ABHD17A isoform 2 (UniProt Q96GS6) | -0.072 | -0.172 | -0.084 | -0.057 | -0.058 | -0.17 | -0.067 | 0.009 | -0.015 | -0.377 (active)
AIFM2 (UniProt Q9BRQ8) | 0.002 | -0.035 | -0.058 | -0.035 | -0.025 | -0.017 | 0.003 | 0.001 | -0.069 | 0.068
ALDH1B1 (UniProt P30837) | -0.036 | 0.05 | -0.005 | 0.032 | -0.05 | -0.113 | 0.001 | 0.048 | -0.095 | 0.058
AUP1 (UniProt Q9Y679) | -0.132 | -0.253 | 0.032 | 0.046 | -0.002 | -0.028 | 0.089 | 0.12 | 0.014 | -0.24 (active)
BID isoform 2 (UniProt P55957) | 0.013 | -0.196 | -0.022 | -0.036 | -0.022 | 0.045 | 0.042 | 0.001 | -0.068 | -0.048
ADK (UniProt P55263) | 0.338 | 0.359 | -0.095 | -0.011 | 0.097 | -0.026 | -0.018 | -0.017 | -0.085 | 0.184
ACAD9 (UniProt Q9H845) | 0.03 | 0.024 | -0.039 | 0.015 | 0.006 | 0.014 | 0.022 | -0.016 | -0.032 | -0.002
ASNS (UniProt P08243) | -0.01 | 0.015 | 0.008 | 0.021 | 0.008 | -0.051 | -0.008 | 0.003 | -0.064 | -0.037
AP2B1 isoform 2 (UniProt P63010) | 0.065 | -0.064 | -0.001 | -0.004 | 0.05 | -0.021 | -0.007 | -0.018 | -0.016 | 0.045
BECN1 (UniProt Q14457) | 0.069 | -0.003 | 0.029 | 0.07 | 0.053 | -0.107 | -0.003 | 0.013 | 0.024 | 0.009
ADPRHL2 (UniProt Q9NX46) | -0.027 | 0.071 | -0.028 | 0.145 | -0.05 | -0.093 | 0.116 | 0.002 | -0.042 | 0.133
AKR1C3 (UniProt P42330) | 0.011 | 0.009 | -0.01 | 0 | 0.131 | -0.247 | 0.067 | -0.06 | -0.127 | 0.214
ACSL3 (UniProt O95573) | -0.062 | -0.23 (active) | 0.022 | 0.048 | -0.049 | -0.042 | 0.024 | 0.642 (active) | -0.036 | -0.1
ARL6IP6 (UniProt Q8N6S5) | 0.154 | -0.007 | -0.043 | -0.086 | -0.074 | 0.004 | 0.004 | 0.005 | 0.029 | 0.01
ATP23 (UniProt Q9Y6H3) | -0.007 | 0.004 | -0.078 | 0.016 | 0.059 | 0.055 | -0.045 | -0.011 | -0.087 | -0.478 (active)
ALKBH5 (UniProt Q6P6C2) | 0.08 | 0.109 | 0.01 | -0.033 | -0.112 | -0.058 | -0.058 | -0.015 | -0.011 | 0.041
BAD (UniProt Q92934) | -0.043 | 0.038 | 0.085 | -0.086 | 0.014 | 0.022 | -0.125 | 0.059 | -0.069 | -0.006
ACADM isoform 2 (UniProt P11310) | -0.045 | -0.03 | -0.015 | 0.015 | 0.014 | -0.042 | -0.024 | 0.008 | -0.078 | -0.011
BPHL (UniProt Q86WA6) | 0.013 | -0.005 | 0.065 | 0.005 | 0.027 | -0.017 | -0.07 | 0.041 | 0.017 | 0.063
BUB1B isoform 3 (UniProt O60566) | -0.127 | -0.66 (active) | 0.056 | 0.02 | -0.055 | 0.043 | 0.065 | 0.089 | 0.013 | -0.078
ACBD6 (UniProt Q9BR61) | -0.032 | -0.473 (active) | 0.103 | 0.05 | 0.01 | -0.11 | 0.141 | 0.363 | -0.099 | 0.046
